Cycloheximide cs: affects cycloheximide protein synthesis inhibition readout, counter-screen; cell reporter, cycloheximide protein synthesis inhibition counterscreen; max response, %; hit rate 12% among 300,000; in the data active = max response mostly above about 13%, no sharp cut-off; inactive = mostly below about 14%; also: read at 38.3 µM for the half of the compounds with a filed dose; 0% is about no effect
Sm TGR inh: S. mansoni TGR enzyme inhibition; purified TGR, DTNB reduction, TNB absorbance 405 nm; AID 485364; Q962Y6; hit rate 3% among 360,000; Potency, µM (doses to about 114 µM), for the others: top-dose activity change, negative = inhibition, most hits filed as inhibitors; also: potency is read from the fitted curve at half-maximal effect; % is scaled to controls: 0 for no effect and ±100 for the full control effect; nearly all actives have a fitted effect of over 60% in size
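First, TGR (20 nM dispensed) and NADPH were mixed with compound. Second, a 15 min room-temperature incubation followed. Third, further NADPH and then DTNB were added to start the reaction. Finally, TNB absorbance was monitored kinetically.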
NS1 inh: influenza NS1 inhibition; Potency, µM (highest dose often 46.1 µM), without a hit: at the top dose activity, positive = more growth; hit rate 0.4% among 270,000; calls by dose curve; also: potency is read from the fitted curve at half-maximal effect; actives are rising curves; nearly all actives have a fitted effect of over 50% in size
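Growth recovery, yeast-based: influenza A NS1 expressed in S. cerevisiae causes slow growth, and suppressors are detected by OD600. The parent strain without NS1 is used as positive control.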
Pf growth 96h: P. falciparum growth inhibition at 96 hour, primary screen for plastid delayed-death inhibitors; Potency, µM (top dose mostly 28.7 µM), for inactives: at the top dose activity change, negative = inhibition, usual class: inhibitors; hit rate 6.9% among 320,000; P. falciparum luciferase reporter growth, 96 h; also: potency is read from the fitted curve at half-maximal effect; % is scaled to controls: 0 for no effect and ±100 for the full control effect
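Cell-based qHTS: luciferase-tagged P. falciparum in erythrocytes (2% hematocrit, 0.05% parasitemia final) incubated with compounds for 96 hours, 37 C, 5% CO2; luciferase detection reagent then added and luminescence measured.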
Pf growth 48h: P. falciparum growth inhibition at 48 hours (one generation); P. falciparum luciferase growth in erythrocytes, 48 h; Potency, µM (titrated, usually from 28.7 µM), inactives show at the highest dose activity change, negative = inhibition, most hits filed as inhibitors; hit rate 5.9% among 310,000; AID 504832; also: potency is read from the fitted curve at half-maximal effect; % is scaled to controls: 0 for no effect and ±100 for the full control effect
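Erythrocytes infected with P. falciparum carrying an integrated firefly luciferase reporter (2% hematocrit, 0.1% parasitemia final) were exposed to compounds in RPMI 1640 with 0.5% Albumax at 37 C, 5% CO2. Growth inhibition was scored as reduced luminescence.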
Shiga inhibitor: Shiga toxin inhibition. Vero cells, Shiga toxin protein synthesis inhibition reporter. inhibition, % at 38.7 µM. hit rate 9.2% among 290,000; in the data active = inhibition mostly above about 28%, no sharp cut-off; inactive = mostly below about 43%; also: 0% is about no effect
An asterisk follows results filed as active; ? = inconclusive; · = no result shown; + = active, no number; ! = a repeat was not active; [ ] = remark or other dose. An excerpt weighted towards active compounds, which were near 21% of everything screened. Unless noted, calls follow the shape of the dose curve; as a rule, active = well fitted curve in the direction sought with a large enough effect; inconclusive = small, poorly fitted or top-dose-only effect, or another doubt; inactive = no such curve, though single readings can be large; an effect the other way counts as inactive or inconclusive.

SMILES | Cycloheximide cs | Sm TGR inh | NS1 inh | Pf growth 96h | Pf growth 48h | Shiga inhibitor
Nc1c(N=Nc2ccccc2F)c(=O)[nH]n1-c1ccccc1 | 43.6* | 13.9% | -17.7% | 384.4% | 151.2% | 62.6*
N/C(=N\NC(=O)c1cccc(F)c1)c1cc2ccccc2oc1=O | 26.1* | 8.2% | 4.3% | -16.9% | ? | 34.1*
O=C(O)CN1C(=O)/C(=C\c2ccccc2OCc2ccc(Cl)cc2Cl)SC1=S | 15.8* | -35.2% | 18.4% | ? | 104.9% | 38.3*
CC1(C)NC(C(=O)O)Cc2c1[nH]c1ccccc21 (centres undefined) | -1.4 | 39.8µM* | 1.4% | -1.9% | 30.1% | -1.2
CC(=O)c1c(C)oc2ccc(O)c(CN3CCOCC3)c12 | -7.6 | -1.9% | -0.5% | 7.38µM* | · | -9.2
COc1cccc(NC(=O)CSc2nccn2-c2cccc(OC)c2)c1 | -1.9 | 7.8% | -42.5% | 11.7µM* | 3.4% | 25.7
COc1cccc(SCC2CSc3nc4ccccc4c(=O)n32)c1 (centres undefined) | 8.8 | 6.6% | 0.5% | ? | -7.7% | 13.2
CCn1c(SCc2ccc(C(=O)OC)o2)nc2sc3c(c2c1=O)CCCC3 | -0.8 | 10.7% | 10.4% | 1.04µM* | -15.5% | -22.0
COc1ccc(C(CC(=O)O)NC(=O)Cc2ccccc2)cc1OC (centres undefined) | -2.8 | -14.0% | 0.9% | ? | -11.5% | -3.6
Cc1ccc(N2C(=O)[C@@H]3[C@H](C2=O)C2c4ccccc4C=CN2[C@@H]3C(=O)c2ccco2)cc1 (some centres undefined) | 19.8 | 28.2µM* | ? | -6.4% | ? | 29.0*
O=C(O)CSc1ncnc2c1oc1ccccc12 | -2.1 | 8.1% | -8.4% | 0.0% | 46.2% | -20.6
COc1ccc(OCC(=O)N/N=C/c2ccsc2)cc1 | -1.1 | -0.2% | -7.6% | 12.3% | 16.6% | 13.9
COc1ccc(N2C(=O)[C@@H]3[C@H](C2=O)[C@H]2C=CC=NN2[C@@H]3C(=O)Nc2ccc(Cl)cc2)cc1 | 1.0 | ? | 7.6% | -16.9% | ? | 8.6
NC(=O)c1cc(S(=O)(=O)N2CCOCC2)ccc1Sc1ccccc1N | · | -2.7% | · | 9.0% | 4.8% | ·
Cc1ccc2cc(CN(C(=O)c3ccco3)c3ccccc3)c(=O)[nH]c2c1 | 22.8* | 31.6µM* | 6.3% | ? | -9.6% | 30.2
O=C(NC(=O)N1CCN(c2ccccc2)CC1)c1ccc(Cl)cc1 | 41.7* | -2.6% | 3.1% | 148.6% | 196.0% | +
CCC(=Nc1ccccc1O)C1=C(O)CC(c2ccccc2)CC1=O (centres undefined) | 10.8* | -33.0% | -84.0% | ? | ? | 34.0
C/C=C(\C)C(=O)Nc1cccc(C2=NOC3(C2)C[C@H](C(N)=O)N(C(=O)C(c2ccccc2)c2ccccc2)C3)c1 (some centres undefined) | -1.1 | -14.9% | -33.7% | 11.7µM* | 9.28µM* | 25.1
COc1ccc(-c2cn3nc(N4CCCC(C(=O)NCc5ccccc5C)C4)sc3n2)cc1 (centres undefined) | · | 1.8% | · | · | · | ·
CC(=O)Nc1cccc(/C(C)=N/Nc2nc3ccccc3s2)c1 | 38.6* | 0.3% | -10.2% | 32.9% | 408.7% | 113.1*
N=C1C(c2nc3ccccc3[nH]2)=C(O)CN1C1CCCCC1 | 30.6* | -16.0% | -4.5% | 41.5% | 43.6% | 55.0*
Nc1nnnn1/N=C/C=C/c1ccccc1 | 17.4* | 0.0% | -7.9% | 0.9% | 32.6% | 41.0
CCOC(=O)c1c(C)oc2c1c(C(c1ccncc1)N1CCOCC1)c(O)c1ccccc12 (centres undefined) | 50.7* | 1.26µM* | -103.7% | -1.4% | ? | 100.2*
CN(C)C(=S)N=Nc1[nH]c2ccccc2c1O | 39.4* | ? | · | ? | ? | 65.9*
O=C(NC(=S)Nc1cc(C(F)(F)F)ccc1N1CCOCC1)c1ccco1 | -1.5 | 11.2µM* | 2.9% | ? | ? | -5.7
SMILES | Cycloheximide cs | Sm TGR inh | NS1 inh | Pf growth 96h | Pf growth 48h | Shiga inhibitor
Cc1ccc(C(=O)NCCCNC(=O)c2ccco2)cc1C | 9.6 | -15.3% | 6.5% | ? | 4.0% | -1.9
O=C(Cn1cnc2scc(-c3ccccc3)c2c1=O)NCc1ccco1 | 6.6 | · | -0.5% | 96.5% | -17.3% | -6.3
O=S(=O)(c1ccccc1)c1cnn2c(C(F)(F)F)cc(-c3ccc(F)cc3)nc12 | 1.3 | -9.9% | 12.6% | ? | 6.0% | -14.7
Cc1ccc(-c2noc(CSc3nnc(Cc4ccccc4)n3-c3ccc(Cl)cc3)n2)cc1 | -1.7 | 4.1% | 21.6% | 9.28µM* | · | -9.5
CN(C)Cc1nc2ccccc2c(=O)n1Cc1nc(-c2cccc([N+](=O)[O-])c2)cs1 | 6.3 | 2.0% | · | ? | ? | -9.7
CCn1nccc1C(=O)Nc1nccs1 | 4.4 | -1.1% | -0.6% | 1.8%[5.75 µM] | 13.5% | 5.3
CCCC(=O)Nc1ccc(C(=O)NN=C(C2CC2)C2CC2)cc1 | -1.5 | 0.2% | 17.2% | 11.8% | 8.4% | 3.1
CN(C)C(CNC(=O)c1ccc(C2SCCS2)cc1)c1ccccc1 (centres undefined) | 35.3* | -16.6% | 17.5% | 12.6% | ? | 54.5*
O=Nc1c2ccc[nH]c-2c2ccc([N+](=O)[O-])cc12 | -2.6 | 0.9% | · | 40.3% | ? | -8.1
CCn1c(SCC(=O)Nc2ccc(C(C)=O)cc2)nc2nc3c(cc2c1=O)COC(C)(C)C3 | 31.7* | -1.6% | -1.5% | 25.9% | 19.8% | 122.4*
Cc1ccc(C)c(N2CCN(C(=O)CS(=O)(=O)c3cccc4nsnc34)CC2)c1 | · | -22.5% | · | · | · | ·
CC(C)c1ccc(N=Cc2c(O)c3ccccc3oc2=O)cc1 | 59.9* | 2.6% | 7.8% | -3.3% | 0.2% | 64.2*
COc1ccc(C(=O)N2CCCC(CCC(=O)NCc3ccccc3F)C2)c(OC)n1 (centres undefined) | 22.8* | -4.2% | 3.3% | ? | 1.2% | 8.2
COC(=O)CCN1CCN(S(=O)(=O)c2ccc3c(c2)OCCO3)CC1 | · | -8.6% | · | -26.3% | -23.9% | ·
Nc1nc(=S)c2ncn([C@@H]3O[C@H](CO)[C@@H](O)[C@H]3O)c2[nH]1 | · | -0.4% | · | ? | 10.4µM* | ·
C[C@H]1CC[C@@]2(NC1)O[C@@H]1C[C@@H]3[C@@H]4CC=C5C[C@@H](O)CC[C@]5(C)[C@@H]4CC[C@]3(C)[C@H]1[C@@H]2C | · | · | -51.9% | · | · | ·
COCCC(=O)N1CCC(n2nccc2NC(=O)CCc2ccccc2)CC1 | -2.3 | 0.1% | 3.2% | 17.2% | 28.0% | -4.2
Cc1occc1C(=O)N/N=C/c1cnn(C)c1C | 32.7* | -8.5% | 19.9% | 10.0% | 99.3% | 62.3*
Clc1ccc(-c2nnc3n2CCCCC3)cc1 | -1.0 | 3.8% | -10.2% | 22.3% | · | 0.4
COc1ccc2cc(CN(CC3CCCO3)C(=O)Nc3ccccc3OC)c(=O)[nH]c2c1 (centres undefined) | 7.6 | 5.9% | -0.4% | 125.9% | ? | -17.2
CCOC(=O)c1cnn(-c2cccc(Cl)c2)c1C1CCN(C(=O)OC(C)(C)C)CC1 | · | -1.2% | · | · | · | ·
CCOc1cc(/C=C2\COc3ccccc3C2=O)cc(Br)c1OCC(=O)N(C)C | 9.8 | 11.2µM* | -44.2% | 10.4µM* | ? | 21.7
Cc1occc1C(=O)N/N=C/c1ccc(N(C)C)cc1 | 22.2* | -1.0% | -41.8% | 97.5% | 266.8% | 35.2
